Compound activity (PubChem BioAssay)
Most compounds without a hit are left out; they make up all but 1.1% or so of the library.
BJeLR lethal: MLPCN primary cell-based screen for lethality selective to Ras in HRASV12 cells; BJeLR (HRASV12) viability, CellTiter-Glo ATP luminescence, 48 h; inhibition, % (test concentration not listed); 300,000 tested, 0.17% active; AID 1554, 2009; in the data active means inhibition above about 50%
Mtb bLac sens: beta-lactam sensitization of Mtb H37Rv, H37Rv; M. tuberculosis H37Rv growth with meropenem, percent inhibition; inhibition, % at 25 µM; 330,000 tested, 0.27% active; AID 434955, 2010; call rule not given here;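 further: growth measured after seven days incubation then overnight dye step; 0% = bacteria only wells and 100% = bacteria with antibiotic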
Y pestis TopoI: Yersinia pestis topoisomerase I inhibitors, primary screen, biochemical, cleavage product accumulation, plate reader, single point; DNA topoisomerase I (Yersinia pestis CO92); 360,000 tested, 0.064% active; activity, % at 10 µM; AID 504884, 2011; Y. pestis Topo-I cleavage product accumulation; in the data active means activity above about 50%, passing the limit was not always enough
RecA splice inh: Mtb RecA intein splicing inhibitors, primary screen, biochemical, fluorescence, HTS; Protein RecA (Mycobacterium tuberculosis (strain ATCC 25618 / H37Rv)), P9WHJ3; cell-free RecA intein splicing; inhibition, % (no concentration beside the values); 290,000 tested, 0.75% active; AID 2221, 2009; in the data active means inhibition above about 30%;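 further: 0% = vehicle wells and 100% = reference inhibitor control wells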
Target sequence (P9WHJ3 whole entry, looked up, canonical isoform): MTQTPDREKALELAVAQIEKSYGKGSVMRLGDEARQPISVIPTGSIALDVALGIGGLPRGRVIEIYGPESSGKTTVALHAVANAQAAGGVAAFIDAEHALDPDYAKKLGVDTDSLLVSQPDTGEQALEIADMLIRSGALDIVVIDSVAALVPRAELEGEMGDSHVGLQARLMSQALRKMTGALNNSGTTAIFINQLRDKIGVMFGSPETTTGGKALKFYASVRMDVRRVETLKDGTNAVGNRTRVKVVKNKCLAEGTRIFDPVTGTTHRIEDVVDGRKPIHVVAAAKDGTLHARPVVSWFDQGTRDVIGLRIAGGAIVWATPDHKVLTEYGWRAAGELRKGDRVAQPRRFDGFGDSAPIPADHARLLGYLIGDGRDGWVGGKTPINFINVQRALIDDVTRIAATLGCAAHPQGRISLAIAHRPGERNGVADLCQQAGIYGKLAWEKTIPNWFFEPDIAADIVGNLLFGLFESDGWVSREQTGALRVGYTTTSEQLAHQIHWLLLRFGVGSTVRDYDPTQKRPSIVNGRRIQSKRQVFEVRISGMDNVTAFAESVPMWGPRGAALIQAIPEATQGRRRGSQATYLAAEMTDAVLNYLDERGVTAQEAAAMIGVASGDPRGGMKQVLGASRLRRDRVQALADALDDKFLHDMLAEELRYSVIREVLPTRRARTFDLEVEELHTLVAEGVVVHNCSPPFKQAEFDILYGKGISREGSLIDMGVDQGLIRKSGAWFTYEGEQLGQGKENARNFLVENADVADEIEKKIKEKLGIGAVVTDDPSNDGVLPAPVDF
CCHF vOTU inh-1: CCHFV vOTU protease inhibitors, primary screen, biochemical, Pep-AMC substrate, fluorescence. Crimean-Congo hemorrhagic fever virus L polyprotein viral ovarian tumor (vOTU) protease …. inhibition, % at 11.5 µM. 370,000 tested, 0.55% active. AID 651958, 2012; further: 0% = vehicle wells with enzyme and 100% = no enzyme wells
BioA inh: M. tuberculosis BioA enzyme inhibitors, primary screen, biochemical, plate reader, single point, HTS; purified M. tuberculosis BioA enzyme; AID 602481, 2012; inhibition, % at 9.99 µM; 7,8-diaminopelargonic acid synthase BioA (Mycobacterium tuberculosis); 360,000 tested, 0.096% active; in the data active means inhibition above about 40%
CCHF vOTU inh-2: CCHFV vOTU protease inhibitors, confirmation, biochemical, Pep-AMC substrate, fluorescence; shares compounds with CCHF vOTU inh-1; Recombinant CCHFV vOTU; inhibition, % at 11.5 µM; 1,900 tested, 17% active; AID 686976, 2013
Numbers without * were called inactive; nt = no result given; + = active, no number. Unless noted, no stated cut-off is given here; in the data, active means inhibition above about 30%; inactive means the rest.

SMILES | BJeLR lethal | Mtb bLac sens | Y pestis TopoI | RecA splice inh | CCHF vOTU inh-1 | BioA inh | CCHF vOTU inh-2
CCC(=O)N1C[C@@H](O)COC[C@H]2O[C@@H](CC(=O)N3CCCCC3)CC[C@@H]21 | nt | nt | nt | nt | nt | 1 | nt
COCC#Cc1cnc2c(c1)C(=O)N([C@H](C)CO)C[C@H](C)[C@@H](CN(C)C(=O)C1CCC1)O2 | nt | nt | nt | nt | nt | -4 | nt
Cc1ccc([C@H]2C(C(=O)O)=CC[C@@H](c3ccc(Cl)cc3)N2S(=O)(=O)c2ccc(C)cc2)cc1 | nt | -15 | 8 | nt | 33* | 1 | 0
Cc1c(C)n(Cc2ccc(-c3ccccc3C(=O)O)cc2)c2ccc(C(=O)N[C@@H](C)c3ccc(Br)cc3)cc12 | nt | nt | nt | nt | 33* | nt | 3
O=C(CCN1C(=O)/C(=C\C=C\c2ccccc2)SC1=S)Nc1cccc(C(=O)O)c1 | -9 | 0 | 2 | 8 | 33* | 1 | 5
C[C@H]1CN([C@@H](C)CO)C(=O)Cc2cc(NS(=O)(=O)c3cccs3)ccc2O[C@H]1CN(C)S(=O)(=O)c1ccccc1 | nt | nt | nt | nt | nt | -1 | nt
CCNC(=O)C1(C)CCCN1Cc1ccccc1Cl (stereo unspecified) | nt | nt | 5 | nt | -3 | 0 | nt
Cc1ccc(/C=N/Nc2nncn2N)cc1 | -1 | 96 | -8 | -5 | 87* | 1 | -17
CC(C)C1S/C(=N/N=C/c2cccs2)NC1=O (stereo unspecified) | 5 | 45 | -2 | -1 | 35* | nt | -8
O=C(O)CN1C(=O)/C(=C\c2cccc(OCc3ccccc3)c2)SC1=S | 0 | 2 | 20 | 9 | 25 | 3 | nt
Cc1ccc2c(c1)COc1c3ccc(C(=O)N4CCCCC4)cc3nn1-2 | 23 | 41 | 23 | 3 | -4 | -1 | nt
CCCNC(=O)N1C[C@@H](O)COC[C@@H]2O[C@H](CC(=O)NCc3ccc(Cl)c(Cl)c3)CC[C@H]21 | nt | nt | nt | nt | nt | -2 | nt
CC1=C(C(=O)N(C)C)CC(CC(=O)NCc2cccc3ccccc23)C(=O)N1CCCN1CCCC1=O (stereo unspecified) | nt | nt | 0 | nt | 36* | 2 | -22
O=C(/C=C\Nc1ccccc1Br)c1ccc2c(c1)OCO2 | 2 | -3 | -1 | -2 | 32* | nt | -6
COc1cc(CNCc2ccccc2)c(Br)cc1OC1CCCC1 | -3 | 68 | 38 | 1 | 31* | 1 | -11
CCN(CC(=O)Nc1ccc(NC(C)=O)cc1)C(=O)c1ccc(N2CCC(C)CC2)c([N+](=O)[O-])c1 | nt | -1 | 14 | nt | 5 | 8 | nt
Cc1ccc(S(=O)(=O)Nc2ccc3cc([N+](=O)[O-])ccc3c2[N+](=O)[O-])cc1 | nt | nt | -8 | nt | 31* | 4 | 23
O=S(=O)(c1ccc2c(c1)CCCN2)N1CCCC1 | nt | -1 | -11 | nt | 16 | 2 | nt
CN(C)c1ccc2nc3ccc(=O)cc-3sc2c1 | nt | nt | + | nt | 76* | 1 | 50*
CC(C)(C)OC[C@H](NC(=O)c1[nH]cnc1C(=O)Nc1ccccc1F)C(=O)OC(C)(C)C | nt | nt | 2 | nt | 35* | -1 | 22
C[C@H]1CN([C@@H](C)CO)S(=O)(=O)c2ccc(-c3ccc(F)cc3)cc2O[C@H]1CN(C)CC1CC1 | nt | nt | nt | nt | nt | 0 | nt
CCCCCCCCN1C(=O)[C@@H](CC(=O)NCCC(C)C)C[C@@]2(C(=O)OC)C1=C[C@H](COCc1ccccc1)O[C@@H]2C | nt | nt | nt | nt | 30* | nt | 10
S=C(Nc1ccc(Cl)cc1)c1nc2ccccc2s1 | 10 | nt | -1 | 1 | 6 | 0 | nt
O=C1NCCCC2c3c(cc(Br)c(O)c3Br)OC12N1CCOCC1 (stereo unspecified) | nt | 2 | 6 | -3 | 0 | 1 | nt
C[C@H]1CN([C@@H](C)CO)C(=O)CCCn2nncc2CO[C@@H]1CN(C)S(=O)(=O)c1ccc(F)cc1 | nt | nt | nt | nt | nt | -2 | nt
